The whole screen tested about 5,500 compounds, of which about 2,000 (36%) were called active. Roughly 18% stayed inconclusive and do not appear here. No stated cut-off is given here; in the data, active means normalized growth mostly below about 0.91 (no sharp cut-off); inconclusive means no clear call, values can overlap the other calls; inactive means mostly above about 0.92. This is one part of the list.
Experiment: chemical genetic growth profiling, strain panel (AID 1159580);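 further: tested at 20 µM; growth read once vehicle control cultures reached saturation at 30 °C; 1 = growth at the plate median or of vehicle wells; lower values mean less growth of the strain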
Conditions: growth OD
[1] = S. cerevisiae deletion strains, locus YAL013W, strain DEP1, active compounds read low
[2] = S. cerevisiae deletion strains, locus YBR229C, strain ROT2, active compounds read low
[3] = S. cerevisiae deletion strains, locus YDL101C, strain DUN1, active compounds read low
[4] = S. cerevisiae deletion strains, locus YDR150W, strain NUM1, active compounds read low
[5] = S. cerevisiae deletion strains, locus YEL061C, strain CIN8, active compounds read low
[6] = S. cerevisiae deletion strains, locus YGR078C, strain PAC10, active compounds read low
[7] = S. cerevisiae deletion strains, locus YHR030C, strain SLT2, active compounds read low
[8] = S. cerevisiae deletion strains, locus YJR043C, strain POL32, active compounds read low
[9] = S. cerevisiae deletion strains, locus YJR075W, strain HOC1, active compounds read low
[10] = S. cerevisiae deletion strains, locus YLR039C, strain RIC1, active compounds read low
[11] = S. cerevisiae deletion strains, locus YLR262C, strain YPT6, active compounds read low
[12] = S. cerevisiae deletion strains, locus YMR263W, strain SAP30, active compounds read low
[13] = S. cerevisiae deletion strains, locus YNL128W, strain TEP1, active compounds read low
[14] = S. cerevisiae deletion strains, locus YNL153C, strain GIM3, active compounds read low
[15] = S. cerevisiae deletion strains, locus YNL322C, strain KRE1, active compounds read low
[16] = S. cerevisiae deletion strains, locus YPL055C, strain LGE1, active compounds read low
[17] = S. cerevisiae deletion strains, locus YPL241C, strain CIN2, active compounds read low

Measured: normalized growth

N[C@@H](C(=O)O)c1ccccc1
inactive: [1] 1 | [2] 1 | [3] 1.01 | [4] 0.997 | [5] 1 | [6] 0.998 | [7] 0.927 | S. cerevisiae deletion strains, locus YHR087W, strain rtc3, active compounds read low 0.998 | [8] 1.01 | [9] 0.992 | [10] 0.981 | S. cerevisiae deletion strains, locus YLR058C, strain SHM2 (second series), active compounds read low 0.992 | S. cerevisiae deletion strains, locus YLR085C, strain ARP6, active compounds read low 1.04 | [11] 0.954 | S. cerevisiae deletion strains, locus YML094W, strain GIM5, active compounds read low 1.03 | S. cerevisiae deletion strains, locus YMR219W, strain ESC1, active compounds read low 1 | [12] 0.987 | [13] 0.985 | [14] 0.999 | S. cerevisiae deletion strains, locus YNL298W, strain CLA4 (second series), active compounds read low 1.02 | [15] 1.01 | S. cerevisiae deletion strains, locus YNR030W, strain Alg12, active compounds read low 1.03 | [16] 0.996 | [17] 1.02 | S. cerevisiae deletion strains, locus YPR135W, strain CTF4, active compounds read low 0.974

CC1(C)C(C=C(Cl)Cl)C1C(=O)OC(C#N)c1cccc(Oc2ccccc2)c1 (stereo unspecified)
inactive: [1] 0.996 | S. cerevisiae deletion strains, locus YBR021W, strain FUR4, active compounds read low 0.962 | [2] 0.986 | S. cerevisiae deletion strains, locus YCL029C, strain bik1, active compounds read low 1.01 | S. cerevisiae deletion strains, locus YDL035C, strain GPR1, active compounds read low 0.998 | S. cerevisiae deletion strains, locus YDL074C, strain BRE1, active compounds read low 1.01 | [3] 0.993 | S. cerevisiae deletion strains, locus YDL134C, strain PPH21, active compounds read low 0.995 | S. cerevisiae deletion strains, locus YDL185W, strain tfp1, active compounds read low 0.996 | S. cerevisiae deletion strains, locus YDL192W, strain arf1, active compounds read low 1 | S. cerevisiae deletion strains, locus YDR101C, strain arx1, active compounds read low 0.996 | [4] 1 | S. cerevisiae deletion strains, locus YDR162C, strain NBP2, active compounds read low 1.02 | S. cerevisiae deletion strains, locus YDR318W, strain mcm21, active compounds read low 0.983 | S. cerevisiae deletion strains, locus YDR388W, active compounds read low 1 | S. cerevisiae deletion strains, locus YDR502C, strain sam2, active compounds read low 0.998 | [5] 0.999 | S. cerevisiae deletion strains, locus YER110C, active compounds read low 0.99 | S. cerevisiae deletion strains, locus YER155C, strain BEM2, active compounds read low 0.999 | S. cerevisiae deletion strains, locus YER167W, strain BCK2, active compounds read low 0.987 | S. cerevisiae deletion strains, locus YGL078C, strain dbp3, active compounds read low 1 | S. cerevisiae deletion strains, locus YGL086W, strain mad1, active compounds read low 0.954 | S. cerevisiae deletion strains, locus YGL248W, strain PDE1, active compounds read low 0.983 | [6] 1.01 | S. cerevisiae deletion strains, locus YGR135W, strain pre9, active compounds read low 0.992 | S. cerevisiae deletion strains, locus YGR229C, strain SMI1, active compounds read low 1 | S. cerevisiae deletion strains, locus YGR252W, strain gcn5, active compounds read low 0.95 | [7] 0.99 | S. cerevisiae deletion strains, locus YHR079C, strain IRE1 (second series), active compounds read low 1 | S. cerevisiae deletion strains, locus YHR094C, strain hxt1, active compounds read low 0.998 | S. cerevisiae deletion strains, locus YHR129C, strain ARP1, active compounds read low 0.997 | S. cerevisiae deletion strains, locus YHR200W, strain rpn10, active compounds read low 0.992 | S. cerevisiae deletion strains, locus YIL066C, strain RNR3, active compounds read low 0.98 | S. cerevisiae deletion strains, locus YIL073C, strain SPO22, active compounds read low 0.99 | S. cerevisiae deletion strains, locus YIL125W, strain kgd1, active compounds read low 1.01 | S. cerevisiae deletion strains, locus YIR030C, strain dcg1, active compounds read low 0.998 | S. cerevisiae deletion strains, locus YJL095W, strain BCK1, active compounds read low 1.01 | S. cerevisiae deletion strains, locus YJL134W, strain LCB3, active compounds read low 0.984 | S. cerevisiae deletion strains, locus YJL168C, strain set2, active compounds read low 1 | S. cerevisiae deletion strains, locus YJL187C, strain SWE1 (second series), active compounds read low 1 | [8] 0.987 | [9] 0.998 | S. cerevisiae deletion strains, locus YKL009W, strain mrt4, active compounds read low 0.96 | S. cerevisiae deletion strains, locus YKL068W, active compounds read low 1 | S. cerevisiae deletion strains, locus YKL085W, strain MDH1 (second series), active compounds read low 0.992 | S. cerevisiae deletion strains, locus YKL085W, strain MDH1, active compounds read low 0.992 | S. cerevisiae deletion strains, locus YKL190W, strain CNB1, active compounds read low 1 | S. cerevisiae deletion strains, locus YKR001C, strain vps1, active compounds read low 0.976 | [10] 0.969 | S. cerevisiae deletion strains, locus YLR058C, strain SHM2, active compounds read low 0.993 | S. cerevisiae deletion strains, locus YLR102C, strain apc9, active compounds read low 1 | [11] 0.99 | S. cerevisiae deletion strains, locus YLR268W, strain sec22, active compounds read low 1 | S. cerevisiae deletion strains, locus YLR330W, strain CHS5, active compounds read low 0.995 | S. cerevisiae deletion strains, locus YLR342W, strain FKS1 (second series), active compounds read low 0.951 | S. cerevisiae deletion strains, locus YLR371W, strain rom2, active compounds read low 1 | S. cerevisiae deletion strains, locus YLR418C, strain cdc73, active compounds read low 1.05 | S. cerevisiae deletion strains, locus YML016C, strain PPZ1, active compounds read low 0.994 | S. cerevisiae deletion strains, locus YML032C, strain rad52, active compounds read low 0.98 | S. cerevisiae deletion strains, locus YML124C, strain tub3, active compounds read low 0.998 | S. cerevisiae deletion strains, locus YMR078C, strain ctf18, active compounds read low 0.98 | S. cerevisiae deletion strains, locus YMR223W, strain ubp8, active compounds read low 0.974 | [12] 1.01 | S. cerevisiae deletion strains, locus YMR307W, strain GAS1, active compounds read low 0.94 | S. cerevisiae deletion strains, locus YNL067W, strain RPL9B, active compounds read low 1.01 | [13] 1 | [14] 1.01 | S. cerevisiae deletion strains, locus YNL233W, strain BNI4, active compounds read low 1.01 | S. cerevisiae deletion strains, locus YNL250W, strain rad50, active compounds read low 0.993 | S. cerevisiae deletion strains, locus YNL271C, strain bni1, active compounds read low 0.998 | S. cerevisiae deletion strains, locus YNL298W, strain CLA4, active compounds read low 0.964 | S. cerevisiae deletion strains, locus YNL307C, strain MCK1, active compounds read low 0.991 | [15] 0.994 | S. cerevisiae deletion strains, locus YNR052C, strain pop2, active compounds read low 0.979 | S. cerevisiae deletion strains, locus YOL006C, strain TOP1, active compounds read low 1.03 | S. cerevisiae deletion strains, locus YOL012C, strain htz1 1.96 | S. cerevisiae deletion strains, locus YOL147C, strain pex11, active compounds read low 1.01 | S. cerevisiae deletion strains, locus YOR061W, strain CKA2, active compounds read low 0.997 | S. cerevisiae deletion strains, locus YOR069W, strain VPS5, active compounds read low 0.995 | S. cerevisiae deletion strains, locus YOR136W, strain idh2, active compounds read low 1 | S. cerevisiae deletion strains, locus YOR144C, strain elg1, active compounds read low 0.997 | S. cerevisiae deletion strains, locus YOR184W, strain ser1, active compounds read low 0.983 | S. cerevisiae deletion strains, locus YOR316C, strain cot1, active compounds read low 0.996 | [16] 1.03 | [17] 1 | S. cerevisiae deletion strains, locus YPR119W, strain clb2, active compounds read low 1.01 | S. cerevisiae deletion strains, locus YPR141C, strain kar3, active compounds read low 0.992 | S. cerevisiae deletion strains, locus YPR163C, strain tif3, active compounds read low 1.01 | S. cerevisiae deletion strains, locus YPR167C, strain met16, active compounds read low 0.99 | S. cerevisiae deletion strains, strain wtn01, active compounds read low 0.991 | S. cerevisiae strains, strain wild type, active compounds read low 1.01

— PubChem BioAssay AID1159580 (chemical genetic matrix, 2015)
